Data published in article PMC5540273 (PLoS ONE, 2017).

System: LYN
Conditions: concentration: 1 μM, replicates: in singlicate; n = 1
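Further: KINOMEscan kinase panel screen.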

`Cc1c(Cn2c3ccccc3n3c(=O)cc(N4CCOCC4)nc23)cccc1C(F)(F)F` [GSK2306394] and `Cc1c(Cn2c(C)c(C)n3c(=O)cc(N4CCOCC4)nc23)cccc1C(F)(F)F` [GSK2328680] are the same in “%Inh” value: 0% for the first, 0% for the second.

First: Fc1ccc(-c2nc[nH]c2-c2ccncc2)cc1 [SB-217360]
Second: Fc1ccc(-c2nn3cccc(F)c3c2-c2ccncc2)cc1 [GW475620]
The “%Inh” value of the first is lower: 0% for the first, 6% for the second.

`COc1cccc(CNC(=O)NC2CCN(c3ccnc(Nc4ccc(F)cc4)n3)C2)c1` (centres unmarked) [GSK1379723] and `COC(=O)c1cccc(NC(=O)NC2CCN(c3ccnc(Nc4ccc(F)cc4)n3)C2)c1` (centres unmarked) [GSK1379725] are the same in “%Inh” value: 0% for the first, 0% for the second.

Compared with `Cc1ccccc1-c1cc(-c2c[nH]nc2-c2ccccn2)ccn1` [GW680061], `COc1ccc2cc(-c3nc(-c4ccccc4C(C)C)[nH]c3-c3ccncc3)ccc2c1` [SB-660566] is higher in “%Inh” value: 0% for the first, 20% for the second.

Compared with `COC(=O)C(NC(=O)NC1CCN(c2ccnc(Nc3ccc(F)cc3)n2)C1)c1ccccc1` (centres unmarked) [GSK1379712], `COC(=O)c1cccc(NC(=O)NC2CCN(c3ccnc(Nc4ccc(OC)cc4)n3)C2)c1` (centres unmarked) [GSK1379746] is lower in “%Inh” value: 7% for the first, 0% for the second.

Compared with `O=C1NC(=O)C(c2ccc(Cl)cc2)=C1Nc1ccc(O)cc1` [SB-340867], `Cc1ccc(NC(=O)Nc2ccc(Cl)cc2)cc1-c1ccc(C(=O)Nc2ccncc2)cc1` [GSK1398472] is higher in “%Inh” value: 8% for the first, 30% for the second.

First: COc1cc2ncnc(Nc3cccc(Br)c3)c2cc1OC.Cl [GI230329]
Second: CS(=O)(=O)CCNCc1nc(-c2ccc3ncnc(Nc4ccc(OCc5ccccc5)c(Cl)c4)c3c2)cs1.Cl [GW582764]
The “%Inh” value of the first is higher: 67% for the first, 0% for the second.

Going from `CC(=O)c1c(C)c2cnc(Nc3ccc(N4CCNCC4)cn3)nc2n(C2CCCC2)c1=O` to `CC(=O)c1c(C)c2cnc(Nc3ccn(C)n3)nc2n(C2CCCC2)c1=O`, the “%Inh” value rises from 0% to 10%.

`CCc1ccc(-c2ccc3c(c2)-c2n[nH]cc2S(=O)(=O)N3C)cc1` and `Cc1cccc2c(-c3ccncn3)c(-c3ccc(F)cc3)nn12` [GW515532] are the same in “%Inh” value: 0% for the first, 0% for the second.

`CC(C)c1cc(-c2ccc3c(N)n[nH]c3c2)nc(N)n1` [GSK2250882] and `CC[C@@H]1CO[C@H](C(=O)Nc2ccccc2)CN1c1cc(-c2ccc3c(N)n[nH]c3c2)nc(NC)n1` [GSK2376236] are the same in “%Inh” value: 0% for the first, 0% for the second.

First: COc1ccc(Nc2nccc(N3CCC(NC(=O)C(C)c4ccc(Cl)cc4)CC3)n2)cc1 (centres unmarked) [GSK1379812]
Second: CS(=O)(=O)Cc1ccc(Nc2nccc(-c3c(-c4cccc(NC(=O)C5CCCCC5)c4)nn4ncccc34)n2)cc1 [GSK350559]
The “%Inh” value of the first is lower: 0% for the first, 16% for the second.

First: Cc1ccc(NC(=O)c2ccc(Cl)cc2)cc1-c1ccc(C(=O)Nc2ccncc2)cc1 [GSK1398467]
Second: Cc1ccc(NC(=O)Nc2ccccc2F)cc1-c1ccc(C(=O)Nc2ccncc2)cc1 [GSK1398477]
The “%Inh” value of the first is lower: 30% for the first, 47% for the second.

Going from `Cl.Cl.Cl.N#Cc1ccc(CCNc2nccc(-c3cccc(CN4CCNCC4)c3)n2)cc1` [GSK2137462] to `CCCCc1nn2ncccc2c1-c1ccnc(NC2CC2)n1` [GW684374], the “%Inh” value falls from 1% to 0%.

First: COc1cccc(NC(=O)Nc2ccc(C)c(-c3ccc(C(=O)Nc4ccncc4)cc3)c2)c1 [GSK1398474]
Second: Cc1ccc(-c2nc(Nc3ccncc3)c3ccccc3n2)s1 [GSK189015]
The “%Inh” value of the first is higher: 97.9% for the first, 0% for the second.

Going from `CSc1ccc(-c2nc3n(c2-c2ccncc2)CCC3)cc1` [SKF-105561] to `Fc1ccc(-c2nc3n(c2-c2ccncc2)CCS3)cc1` [GI98581], the “%Inh” value falls from 8% to 0%.

Compared with `Cc1cnc(N)c(/C=C/c2cncc(C(=O)NCCc3ccc(Cl)cc3Cl)c2)c1.Cl` [GSK190937], `CNC(=O)c1ccc(C)c(-n2c(C)cc(OCc3ccc(F)cc3F)c(Br)c2=O)c1` is lower in “%Inh” value: 20% for the first, 1% for the second.

Going from `CCn1c(-c2c(N)noc2C)nc2cnccc21` [SB-737856] to `COc1ccc(CSc2nnc(-c3ccc4nccn4c3)o2)cc1C(F)(F)F`, the “%Inh” value rises from 0% to 7%.

First: O=c1cc(N2CCOCC2)nc2n(Cc3ccccc3F)ccn12 [GSK2297428]
Second: O=C(Nc1n[nH]c2nc(-c3cccs3)c(Br)cc12)C1CC1 [SB-735297]
The “%Inh” value of the first is lower: 0% for the first, 15% for the second.

For `CC(C)c1ccc(O)cc1Nc1ccnc2ccc(C(F)(F)F)cc12` [GW482059], the “%Inh” value was 0%.

System: T1, LZK
T1 construct: gene MAP3K13
Conditions: concentration: 1 μM, replicates: in singlicate; n = 1

`Cc1c(Cn2c3ccccc3n3c(=O)cc(N4CCOCC4)nc23)cccc1C(F)(F)F` [GSK2306394] and `Cc1c(Cn2c(C)c(C)n3c(=O)cc(N4CCOCC4)nc23)cccc1C(F)(F)F` [GSK2328680] are the same in “%Inh” value: 0% for the first, 0% for the second.

`Fc1ccc(-c2nc[nH]c2-c2ccncc2)cc1` [SB-217360] and `Fc1ccc(-c2nn3cccc(F)c3c2-c2ccncc2)cc1` [GW475620] are the same in “%Inh” value: 0% for the first, 0% for the second.

First: COc1cccc(CNC(=O)NC2CCN(c3ccnc(Nc4ccc(F)cc4)n3)C2)c1 (centres unmarked) [GSK1379723]
Second: COC(=O)c1cccc(NC(=O)NC2CCN(c3ccnc(Nc4ccc(F)cc4)n3)C2)c1 (centres unmarked) [GSK1379725]
The “%Inh” value of the first is lower: 0% for the first, 6% for the second.

Going from `Cc1ccccc1-c1cc(-c2c[nH]nc2-c2ccccn2)ccn1` [GW680061] to `COc1ccc2cc(-c3nc(-c4ccccc4C(C)C)[nH]c3-c3ccncc3)ccc2c1` [SB-660566], the “%Inh” value falls from 4% to 0%.

First: COC(=O)C(NC(=O)NC1CCN(c2ccnc(Nc3ccc(F)cc3)n2)C1)c1ccccc1 (centres unmarked) [GSK1379712]
Second: COC(=O)c1cccc(NC(=O)NC2CCN(c3ccnc(Nc4ccc(OC)cc4)n3)C2)c1 (centres unmarked) [GSK1379746]
The “%Inh” value of the first is lower: 18% for the first, 34% for the second.

Going from `O=C1NC(=O)C(c2ccc(Cl)cc2)=C1Nc1ccc(O)cc1` [SB-340867] to `Cc1ccc(NC(=O)Nc2ccc(Cl)cc2)cc1-c1ccc(C(=O)Nc2ccncc2)cc1` [GSK1398472], the “%Inh” value rises from 0% to 3%.

Going from `COc1cc2ncnc(Nc3cccc(Br)c3)c2cc1OC.Cl` [GI230329] to `CS(=O)(=O)CCNCc1nc(-c2ccc3ncnc(Nc4ccc(OCc5ccccc5)c(Cl)c4)c3c2)cs1.Cl` [GW582764], the “%Inh” value falls from 38% to 36%.

First: CC(=O)c1c(C)c2cnc(Nc3ccc(N4CCNCC4)cn3)nc2n(C2CCCC2)c1=O
Second: CC(=O)c1c(C)c2cnc(Nc3ccn(C)n3)nc2n(C2CCCC2)c1=O
The “%Inh” value of the first is higher: 89% for the first, 0% for the second.

`CCc1ccc(-c2ccc3c(c2)-c2n[nH]cc2S(=O)(=O)N3C)cc1` and `Cc1cccc2c(-c3ccncn3)c(-c3ccc(F)cc3)nn12` [GW515532] are the same in “%Inh” value: 0% for the first, 0% for the second.

`CC(C)c1cc(-c2ccc3c(N)n[nH]c3c2)nc(N)n1` [GSK2250882] and `CC[C@@H]1CO[C@H](C(=O)Nc2ccccc2)CN1c1cc(-c2ccc3c(N)n[nH]c3c2)nc(NC)n1` [GSK2376236] are the same in “%Inh” value: 0% for the first, 0% for the second.

Going from `COc1ccc(Nc2nccc(N3CCC(NC(=O)C(C)c4ccc(Cl)cc4)CC3)n2)cc1` (centres unmarked) [GSK1379812] to `CS(=O)(=O)Cc1ccc(Nc2nccc(-c3c(-c4cccc(NC(=O)C5CCCCC5)c4)nn4ncccc34)n2)cc1` [GSK350559], the “%Inh” value falls from 36% to 0%.

First: Cc1ccc(NC(=O)c2ccc(Cl)cc2)cc1-c1ccc(C(=O)Nc2ccncc2)cc1 [GSK1398467]
Second: Cc1ccc(NC(=O)Nc2ccccc2F)cc1-c1ccc(C(=O)Nc2ccncc2)cc1 [GSK1398477]
The “%Inh” value of the first is higher: 3% for the first, 0% for the second.

`Cl.Cl.Cl.N#Cc1ccc(CCNc2nccc(-c3cccc(CN4CCNCC4)c3)n2)cc1` [GSK2137462] and `CCCCc1nn2ncccc2c1-c1ccnc(NC2CC2)n1` [GW684374] are the same in “%Inh” value: 0% for the first, 0% for the second.

`COc1cccc(NC(=O)Nc2ccc(C)c(-c3ccc(C(=O)Nc4ccncc4)cc3)c2)c1` [GSK1398474] and `Cc1ccc(-c2nc(Nc3ccncc3)c3ccccc3n2)s1` [GSK189015] are the same in “%Inh” value: 0% for the first, 0% for the second.

Going from `CSc1ccc(-c2nc3n(c2-c2ccncc2)CCC3)cc1` [SKF-105561] to `Fc1ccc(-c2nc3n(c2-c2ccncc2)CCS3)cc1` [GI98581], the “%Inh” value falls from 45% to 3%.

`Cc1cnc(N)c(/C=C/c2cncc(C(=O)NCCc3ccc(Cl)cc3Cl)c2)c1.Cl` [GSK190937] and `CNC(=O)c1ccc(C)c(-n2c(C)cc(OCc3ccc(F)cc3F)c(Br)c2=O)c1` are the same in “%Inh” value: 0% for the first, 0% for the second.

Going from `CCn1c(-c2c(N)noc2C)nc2cnccc21` [SB-737856] to `COc1ccc(CSc2nnc(-c3ccc4nccn4c3)o2)cc1C(F)(F)F`, the “%Inh” value rises from 0% to 18%.

`O=c1cc(N2CCOCC2)nc2n(Cc3ccccc3F)ccn12` [GSK2297428] and `O=C(Nc1n[nH]c2nc(-c3cccs3)c(Br)cc12)C1CC1` [SB-735297] are the same in “%Inh” value: 0% for the first, 0% for the second.

`CC(C)c1ccc(O)cc1Nc1ccnc2ccc(C(F)(F)F)cc12` [GW482059] was tested, and the “%Inh” value was 0%.
